# From ChEMBL document CHEMBL3988442, “University of Dundee, Small-Polar-MMV Screening Library” (2021)
# For some assays here: Results with a measured potency or affinity are listed apart.
# Key:
# Design in all cases: scale not given: direction of the effect not stated beside the values
# [1] = molecular target: Protein translocase subunit SecA (Escherichia coli (strain K12)) (UniProt P10408); assay: Assay to Identify E. coli SecA ATPase Inhibitors; type: functional; conditions: 30 µM
# [2] = molecular target: T1, Ubiquitin-activating enzyme e1, putative (Leishmania donovani (strain BPK282A1)) (UniProt E9BSI1); assay: Leishmania donovani Ubiquitin Activating Enzyme (LdE1); type: functional; conditions: 30 µM
# T1 sequence (whole entry): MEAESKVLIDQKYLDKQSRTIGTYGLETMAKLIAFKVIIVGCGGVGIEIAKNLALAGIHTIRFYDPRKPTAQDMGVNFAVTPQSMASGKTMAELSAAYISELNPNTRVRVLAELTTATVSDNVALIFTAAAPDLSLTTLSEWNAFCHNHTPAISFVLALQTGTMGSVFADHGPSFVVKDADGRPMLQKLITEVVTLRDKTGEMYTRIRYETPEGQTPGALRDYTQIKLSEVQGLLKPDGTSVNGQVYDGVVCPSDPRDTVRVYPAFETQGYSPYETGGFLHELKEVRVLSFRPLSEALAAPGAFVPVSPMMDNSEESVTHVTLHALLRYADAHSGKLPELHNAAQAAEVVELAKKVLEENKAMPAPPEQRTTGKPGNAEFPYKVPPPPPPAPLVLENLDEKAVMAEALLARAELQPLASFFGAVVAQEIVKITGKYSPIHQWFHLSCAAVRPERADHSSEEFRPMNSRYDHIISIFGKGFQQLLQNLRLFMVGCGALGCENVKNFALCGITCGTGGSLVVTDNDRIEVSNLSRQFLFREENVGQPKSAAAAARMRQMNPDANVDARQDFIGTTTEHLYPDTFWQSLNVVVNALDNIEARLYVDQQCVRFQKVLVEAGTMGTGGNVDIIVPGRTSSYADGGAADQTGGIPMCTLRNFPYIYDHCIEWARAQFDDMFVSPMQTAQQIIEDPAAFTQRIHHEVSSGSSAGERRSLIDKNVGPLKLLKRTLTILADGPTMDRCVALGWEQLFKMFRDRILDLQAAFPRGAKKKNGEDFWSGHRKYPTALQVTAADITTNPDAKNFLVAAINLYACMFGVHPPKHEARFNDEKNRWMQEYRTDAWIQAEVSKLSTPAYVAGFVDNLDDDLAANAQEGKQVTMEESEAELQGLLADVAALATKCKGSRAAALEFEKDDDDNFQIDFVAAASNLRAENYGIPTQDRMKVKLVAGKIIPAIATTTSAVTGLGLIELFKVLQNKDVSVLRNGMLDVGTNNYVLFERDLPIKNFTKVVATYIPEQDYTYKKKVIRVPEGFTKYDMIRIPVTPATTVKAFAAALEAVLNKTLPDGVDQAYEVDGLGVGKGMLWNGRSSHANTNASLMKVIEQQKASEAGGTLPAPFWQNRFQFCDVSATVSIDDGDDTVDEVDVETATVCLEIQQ
# [3] = molecular target: AMP-activated protein kinase, AMPK (Homo sapiens) (UniProt P54646+O43741+P54619+Q9UGJ0+Q9Y478+Q13131+Q9UGI9); assay: AMP-dependent Kinase enzyme assay. An in vitro enzyme assay that detects ADP turnover that is directly proportional to AMPK activity. This uses naive AMPK that is activated during the assay with MK-8722; type: functional; conditions: 30 µM
# [4] = molecular target: Sialic acid-binding Ig-like lectin 9 (Homo sapiens) (UniProt Q9Y336); assay: Hs-Siglec9 ALPHAscreen SOP 20170721; conditions: 10 µM
# Trypanosoma cruzi = assay: Trypanosoma cruzi phosphomannomutase and mannose-1-phosphate guanylyltransferase assay; type: functional; conditions: 10 µM
# [5] = molecular target: T2, Arginase-2, mitochondrial (Homo sapiens) (UniProt P78540); assay: in vitro enzyme assay to detect the production of urea directly proportional to the activity of Arginase II; type: functional; conditions: 33.3 µM; note: in the data most compounds retested in dose-response had high values
# T2 sequence (whole entry): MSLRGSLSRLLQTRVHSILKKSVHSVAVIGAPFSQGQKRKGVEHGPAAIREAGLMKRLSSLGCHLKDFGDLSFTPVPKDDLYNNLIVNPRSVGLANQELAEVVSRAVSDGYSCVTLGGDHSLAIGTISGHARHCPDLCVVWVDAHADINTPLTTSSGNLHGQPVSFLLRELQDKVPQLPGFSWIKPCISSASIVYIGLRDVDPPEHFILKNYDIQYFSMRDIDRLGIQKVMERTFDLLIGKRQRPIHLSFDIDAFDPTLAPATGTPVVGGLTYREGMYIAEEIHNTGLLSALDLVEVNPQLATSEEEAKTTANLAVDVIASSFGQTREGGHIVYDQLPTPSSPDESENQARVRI
# [6] = molecular target: T3, Proteasome subunit beta (Trypanosoma cruzi) (UniProt O96673); assay: Trypanosoma cruzi proteasome chymotrypsin-like activity (TcProtChymo) assay.; note: in the data most compounds retested in dose-response had high values; type: functional; conditions: 9.37 µM
# T3 sequence (whole entry): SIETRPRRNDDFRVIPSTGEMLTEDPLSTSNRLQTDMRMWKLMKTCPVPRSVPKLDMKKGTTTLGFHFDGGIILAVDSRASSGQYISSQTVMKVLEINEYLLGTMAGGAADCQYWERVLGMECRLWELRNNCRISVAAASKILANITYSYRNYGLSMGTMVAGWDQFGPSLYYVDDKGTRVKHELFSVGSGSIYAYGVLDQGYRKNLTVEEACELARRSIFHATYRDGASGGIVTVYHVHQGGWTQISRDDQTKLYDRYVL
# Homo sapiens = organism: Homo sapiens; assay: To identify inhibition of the IFN signalling (Jak-Stat) pathway via expression of an eGFP reporter gene under the control of an IFN-stimulated response element (ISRE) containing MxA promoter.; type: functional; conditions: 30 µM
# [7] = molecular target: T4, Tyrosyl-tRNA synthetase, putative (Trypanosoma cruzi (strain CL Brener)) (UniProt Q4DSP6); assay: Trypanosoma cruzi tyrosyl tRNA synthetase (TcYRS) _High Tyrosine SOP; type: functional; conditions: 30 µM; note: in the data most compounds retested in dose-response had high values
# T4 sequence (whole entry): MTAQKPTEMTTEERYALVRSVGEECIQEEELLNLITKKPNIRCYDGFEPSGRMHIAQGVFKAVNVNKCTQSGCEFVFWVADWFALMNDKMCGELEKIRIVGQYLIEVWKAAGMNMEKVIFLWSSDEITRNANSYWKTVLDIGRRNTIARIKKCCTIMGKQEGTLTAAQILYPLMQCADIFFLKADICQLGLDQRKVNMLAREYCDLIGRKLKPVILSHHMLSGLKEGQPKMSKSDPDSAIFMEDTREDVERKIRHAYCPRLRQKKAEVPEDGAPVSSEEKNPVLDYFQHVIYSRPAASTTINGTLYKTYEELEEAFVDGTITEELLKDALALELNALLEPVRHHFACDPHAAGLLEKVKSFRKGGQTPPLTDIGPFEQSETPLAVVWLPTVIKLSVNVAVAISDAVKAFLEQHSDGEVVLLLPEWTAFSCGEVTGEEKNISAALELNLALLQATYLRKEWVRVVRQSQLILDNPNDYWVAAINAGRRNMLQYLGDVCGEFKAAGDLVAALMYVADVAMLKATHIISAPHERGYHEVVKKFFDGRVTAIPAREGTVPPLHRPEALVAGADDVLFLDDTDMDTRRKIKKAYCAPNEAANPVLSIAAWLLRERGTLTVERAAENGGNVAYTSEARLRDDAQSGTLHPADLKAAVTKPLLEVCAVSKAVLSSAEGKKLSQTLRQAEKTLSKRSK
# [8] = molecular target: T4, Tyrosyl-tRNA synthetase, putative (Trypanosoma cruzi (strain CL Brener)); assay: Trypanosoma cruzi tyrosyl tRNA synthetase (TcYRS) SOP; type: functional; conditions: 30 µM
# [9] = molecular target: Chromo domain-containing protein 1 (Saccharomyces cerevisiae (strain ATCC 204508 / S288c) (Baker's yeast)) (UniProt P32657); assay: ScCHD-1 Enzyme Inhibition Assay; type: functional; conditions: 30 µM; note: in the data most compounds retested in dose-response had high values
# Chromo domain-containing protein 1 (Saccharomyces cerevisiae (strain ATCC 204508 / S288c) (Baker's yeast)), sequence (P32657 whole entry, the tested form may be a part): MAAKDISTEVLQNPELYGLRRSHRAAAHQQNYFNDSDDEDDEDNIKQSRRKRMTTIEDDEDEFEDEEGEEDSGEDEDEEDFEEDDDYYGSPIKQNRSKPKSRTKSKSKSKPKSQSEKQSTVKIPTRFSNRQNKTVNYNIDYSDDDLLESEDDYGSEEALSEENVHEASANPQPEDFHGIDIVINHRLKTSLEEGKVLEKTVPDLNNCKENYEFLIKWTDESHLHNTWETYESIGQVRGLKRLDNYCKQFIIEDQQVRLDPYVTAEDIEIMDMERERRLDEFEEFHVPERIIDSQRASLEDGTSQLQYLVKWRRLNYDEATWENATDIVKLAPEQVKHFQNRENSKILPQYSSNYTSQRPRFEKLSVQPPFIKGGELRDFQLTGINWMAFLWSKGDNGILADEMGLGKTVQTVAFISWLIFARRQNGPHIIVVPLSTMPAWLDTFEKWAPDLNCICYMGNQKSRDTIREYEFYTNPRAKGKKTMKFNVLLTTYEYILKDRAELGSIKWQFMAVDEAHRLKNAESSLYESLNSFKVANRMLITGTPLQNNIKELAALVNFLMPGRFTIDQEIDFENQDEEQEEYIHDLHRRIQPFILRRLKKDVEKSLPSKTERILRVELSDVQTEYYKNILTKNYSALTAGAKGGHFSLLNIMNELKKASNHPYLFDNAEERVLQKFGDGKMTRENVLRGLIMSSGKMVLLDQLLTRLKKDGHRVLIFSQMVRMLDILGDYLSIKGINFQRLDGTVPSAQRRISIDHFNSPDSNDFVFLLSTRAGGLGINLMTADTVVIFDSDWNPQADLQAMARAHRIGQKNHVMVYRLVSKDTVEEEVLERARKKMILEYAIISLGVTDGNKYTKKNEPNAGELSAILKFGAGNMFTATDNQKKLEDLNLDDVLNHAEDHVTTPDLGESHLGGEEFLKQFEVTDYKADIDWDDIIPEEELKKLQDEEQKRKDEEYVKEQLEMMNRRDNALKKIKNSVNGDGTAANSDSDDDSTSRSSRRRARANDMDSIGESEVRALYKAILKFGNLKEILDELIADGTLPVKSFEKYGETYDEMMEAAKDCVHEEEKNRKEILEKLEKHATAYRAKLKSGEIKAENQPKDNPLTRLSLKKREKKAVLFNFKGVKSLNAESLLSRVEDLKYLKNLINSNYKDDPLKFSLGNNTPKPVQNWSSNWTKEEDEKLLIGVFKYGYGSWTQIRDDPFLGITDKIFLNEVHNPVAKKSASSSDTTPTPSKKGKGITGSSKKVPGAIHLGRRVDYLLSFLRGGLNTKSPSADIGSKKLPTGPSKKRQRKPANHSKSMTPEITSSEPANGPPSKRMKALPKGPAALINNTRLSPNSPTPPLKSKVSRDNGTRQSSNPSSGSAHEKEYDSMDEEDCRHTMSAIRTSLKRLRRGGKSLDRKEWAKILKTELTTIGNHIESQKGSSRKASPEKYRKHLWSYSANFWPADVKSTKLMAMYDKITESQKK
# Sialic acid-binding Ig-like lectin 9 (Homo sapiens), sequence (Q9Y336 whole entry): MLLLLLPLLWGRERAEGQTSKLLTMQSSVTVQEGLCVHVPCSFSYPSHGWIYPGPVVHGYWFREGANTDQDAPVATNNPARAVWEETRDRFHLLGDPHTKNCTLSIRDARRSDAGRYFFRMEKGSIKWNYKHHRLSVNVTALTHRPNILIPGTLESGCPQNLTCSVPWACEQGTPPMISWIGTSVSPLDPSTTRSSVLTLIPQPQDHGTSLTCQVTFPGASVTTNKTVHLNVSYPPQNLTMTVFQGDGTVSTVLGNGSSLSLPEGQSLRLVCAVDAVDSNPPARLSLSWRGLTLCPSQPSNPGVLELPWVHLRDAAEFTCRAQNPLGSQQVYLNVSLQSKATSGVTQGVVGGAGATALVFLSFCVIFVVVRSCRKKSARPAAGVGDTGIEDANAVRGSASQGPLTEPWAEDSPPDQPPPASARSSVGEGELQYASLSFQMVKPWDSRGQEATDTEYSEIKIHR
# Protein translocase subunit SecA (Escherichia coli (strain K12)), sequence (P10408 whole entry): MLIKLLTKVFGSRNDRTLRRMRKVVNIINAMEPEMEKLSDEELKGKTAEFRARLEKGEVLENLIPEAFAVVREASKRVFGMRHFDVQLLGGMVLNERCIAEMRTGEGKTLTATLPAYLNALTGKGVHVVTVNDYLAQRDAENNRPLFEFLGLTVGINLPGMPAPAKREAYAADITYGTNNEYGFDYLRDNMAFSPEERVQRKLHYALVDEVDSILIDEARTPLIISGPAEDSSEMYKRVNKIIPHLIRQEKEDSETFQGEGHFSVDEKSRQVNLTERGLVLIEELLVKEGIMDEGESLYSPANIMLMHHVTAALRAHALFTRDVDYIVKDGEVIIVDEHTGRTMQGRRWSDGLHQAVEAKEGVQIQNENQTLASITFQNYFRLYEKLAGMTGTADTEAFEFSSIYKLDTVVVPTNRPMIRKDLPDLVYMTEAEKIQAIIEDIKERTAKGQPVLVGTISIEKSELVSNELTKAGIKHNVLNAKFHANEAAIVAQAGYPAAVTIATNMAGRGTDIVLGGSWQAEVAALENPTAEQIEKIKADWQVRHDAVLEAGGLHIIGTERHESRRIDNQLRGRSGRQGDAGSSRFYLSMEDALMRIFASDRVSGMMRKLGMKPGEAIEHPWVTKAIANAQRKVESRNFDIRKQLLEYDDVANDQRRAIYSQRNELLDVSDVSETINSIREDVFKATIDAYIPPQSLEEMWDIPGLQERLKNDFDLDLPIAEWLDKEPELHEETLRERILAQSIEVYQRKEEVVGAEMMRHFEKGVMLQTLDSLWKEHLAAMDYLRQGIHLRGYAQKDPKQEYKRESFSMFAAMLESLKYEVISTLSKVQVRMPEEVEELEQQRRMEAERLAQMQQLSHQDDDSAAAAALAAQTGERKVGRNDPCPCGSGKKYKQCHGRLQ
Structure (SMILES),Percent Effect [1],Percent Effect [2],Percent Effect [3],Percent Effect [4],Percent Effect (Trypanosoma cruzi),Percent Effect [5],Percent Effect [6],Percent Effect (Homo sapiens),Percent Effect [7],Percent Effect [8],Percent Effect [9]
Cc1csc(C2CCCN(C(=O)c3cnc4n[nH]c(C)c4c3)C2)n1 (configuration not stated),-3.7%,10.8%,-5.48%,6.11%,2.36%,-2%,2.7%,16.8%,7.39%,18.5%,-8.83%
COCCN1C[C@H]2[C@@H](C1)N(Cc1ccc(C)o1)CC[C@H]2OC,-2.85%,-30.1%,-5.66%,7.25%,6.94%,-3.19%,14.3%,0.524%,8.33%,6.17%,-11.5%
CC(C)c1nc(C2CCCN2Cc2ccccc2C#N)no1 (configuration not stated),-1.53%,-13%,-3.89%,11.4%,5.24%,1.07%,-4.22%,5.77%,5.83%,12.2%,73.9%
CCNC(=O)c1ccc(N2CCCC(c3nccn3C(C)C)C2)nc1 (configuration not stated),-2.94%,8%,-3.44%,14.3%,5.16%,20.3%,11.2%,6.3%,3.83%,11.1%,-4.72%
O=S(=O)(NC1=NCN(CCc2cccs2)CN1)c1ccccc1,-3.47%,9.33%,1.7%,2.24%,6.29%,-11.1%,18.3%,19.6%,5.29%,12.8%,-7.27%
COc1cccc(-c2noc(-c3ccc(NCC4CC4)nc3)n2)c1OC,-6.26%,0%,-3.38%,6.76%,8.47%,2.08%,11%,31.3%,4.92%,13.6%,-1.62%
CC(NC(=O)NCC1(c2ccccc2)CCC1)c1nncn1C (configuration not stated),-3.15%,13.2%,-7.01%,-5.58%,-5.7%,8.63%,5.67%,-2.94%,5.42%,16.1%,-6.58%
O=C(NC[C@H]1OC[C@@H]2CCN(Cc3ccco3)C[C@@H]21)c1ccsc1,-1.93%,8.22%,-0.185%,8.5%,4.17%,-9.58%,11.2%,-6.7%,6.25%,8.64%,-1.63%
Cc1cnc(C)c(N2CCN(Cc3ccc(-c4cc[nH]n4)o3)CC2)n1,-0.779%,10.7%,-20.1%,21.3%,5.94%,7.29%,22.7%,32%,7.1%,16.1%,-4.34%
COCCOc1ncccc1CNCc1c(C)nn(C)c1N(C)C,-1.27%,-5.41%,-15.1%,-0.788%,1.98%,3.61%,0.721%,-9.31%,2.46%,6.17%,-18.1%
O=C1CC(c2cccnc2)C2(CCN(C(=O)c3ccncc3)CC2)N1 (configuration not stated),-4.11%,10.8%,2.03%,-3.18%,3.81%,-4.78%,17.9%,-0.901%,4.32%,15.4%,1.46%
CC(=O)N1CCn2c(C(=O)N(C)C)cnc2C1,-2.73%,5.33%,9.01%,-0.782%,-1.77%,-3.03%,1.32%,5.39%,3.19%,6.41%,-2.05%
COCCN1CCC(CN(CC2CCCO2)C(=O)CCNC(C)=O)CC1 (configuration not stated),-1.45%,-4.17%,-2.84%,-5.53%,-1.26%,0.883%,1.75%,-4.52%,0%,0%,1.82%
CCN1CC2(CC1=O)CN(Cc1cccs1)CCN(C(=O)C(C)C)C2 (configuration not stated),-5.19%,-5.41%,2.9%,-2.56%,-2.73%,-3.33%,7.35%,-3.43%,4.95%,11%,4.59%
O=C(CCn1cccn1)N1C[C@@H]2CC[C@H](C1)N(Cc1ccccn1)C2=O,-3.32%,5.41%,-4.57%,4.2%,2.51%,0.476%,1.72%,3.77%,5.82%,14.6%,-3.35%
Cc1ccc2cc(C3(O)CCN(C(=O)CN4CCCC4)CC3)ccc2n1,-2.77%,-1.39%,-1.64%,-0.537%,-4.96%,3.53%,11.9%,4.91%,2.1%,5.13%,0.856%
CC1(C)Cc2ccccc2-c2nc(NCCO)[nH]c(=O)c21,-5.03%,13.2%,56%,4.58%,-3.02%,3.55%,20%,31.2%,6.38%,13%,-12.3%
O=S(=O)(C1CC1)N1CCOCC2(CCN(c3ccccn3)C2)C1 (configuration not stated),-6.13%,1.33%,15.1%,-7.58%,-5.7%,-6.51%,7.21%,3.01%,-6.35%,-5.13%,-5.08%
Cc1cnn(CCNCC(=O)NCC2(c3ccccc3)CCC2)c1,-3.26%,10.4%,0.236%,-13.1%,-5.19%,-3.58%,12.4%,11.5%,12.4%,14.1%,-19.9%
Cc1cc(C(=O)NCCN2CCCC(C)C2)nn1C (configuration not stated),-4.5%,5.2%,-3.57%,-8.23%,-0.187%,0%,0.169%,27.8%,3.88%,7.32%,-0.528%
CC(C)[C@H](NC(=O)NC1CCS(=O)(=O)C1)C(=O)NCc1ccccc1Cl (some centres not stated),-0.711%,-6.67%,4.79%,4.22%,-6.88%,-4.05%,3.51%,-4.73%,-5.29%,-2.56%,1.25%
Cc1cc(C)n(-c2cncc(N3CCN(C(=O)C(C)(C)C)CC3)n2)n1,-5.22%,5.41%,10.4%,-2.19%,-3.71%,-0.833%,13.3%,10.5%,3.96%,1.22%,-3.42%
